# Data from article PMC7862700, “An all-to-all approach to the identification of sequence-specific readers for epigenetic DNA modifications on cytosine”.
# Key:
# Assay in all cases: DAPPL (digital affinity profiling via proximity ligation, sequencing); 10 mM Tris-HCl pH 7.5, 50 mM NaCl, 1 mM DTT, 4% glycerol, room temperature, 30 min; GST-TFs on glutathione beads, 16-mer random dsDNA library, 0.1% formaldehyde crosslink after washing; high values mean tight binding
# FEV = biological target: T1, FEV (Homo sapiens, UniProt Q99581 1-238); conditions: protein: recombinant; tags: N-terminal GST; dsDNA, one strand shown
# T1 sequence: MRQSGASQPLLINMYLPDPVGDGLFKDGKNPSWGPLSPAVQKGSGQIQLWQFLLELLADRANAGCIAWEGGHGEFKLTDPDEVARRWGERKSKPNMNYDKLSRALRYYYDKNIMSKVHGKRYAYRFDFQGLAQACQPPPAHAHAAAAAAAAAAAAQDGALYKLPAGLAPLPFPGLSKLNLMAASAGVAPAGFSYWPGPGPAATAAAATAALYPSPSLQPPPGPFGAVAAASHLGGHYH
# Outline: (§1)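 Each value of binding signal is a hexamer's read frequency for a factor divided by the same hexamer's frequency in the tag-only sample. Barcoded, bead-captured GST fusions of human transcription factors made in yeast were pooled with that sample and incubated with 200 nmole of a random double-stranded 16-mer DNA library in Tris/NaCl/DTT/glycerol buffer at room temperature for 30 min. Washing, 0.1% formaldehyde crosslinking, proximity ligation, PCR and Illumina NextSeq500 sequencing followed.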
# ETV5 = ETV5 (Homo sapiens, UniProt P41161 1-510); conditions: protein: recombinant; tags: N-terminal GST; dsDNA, one strand shown
# Sequence of ETV5 (P41161 whole entry): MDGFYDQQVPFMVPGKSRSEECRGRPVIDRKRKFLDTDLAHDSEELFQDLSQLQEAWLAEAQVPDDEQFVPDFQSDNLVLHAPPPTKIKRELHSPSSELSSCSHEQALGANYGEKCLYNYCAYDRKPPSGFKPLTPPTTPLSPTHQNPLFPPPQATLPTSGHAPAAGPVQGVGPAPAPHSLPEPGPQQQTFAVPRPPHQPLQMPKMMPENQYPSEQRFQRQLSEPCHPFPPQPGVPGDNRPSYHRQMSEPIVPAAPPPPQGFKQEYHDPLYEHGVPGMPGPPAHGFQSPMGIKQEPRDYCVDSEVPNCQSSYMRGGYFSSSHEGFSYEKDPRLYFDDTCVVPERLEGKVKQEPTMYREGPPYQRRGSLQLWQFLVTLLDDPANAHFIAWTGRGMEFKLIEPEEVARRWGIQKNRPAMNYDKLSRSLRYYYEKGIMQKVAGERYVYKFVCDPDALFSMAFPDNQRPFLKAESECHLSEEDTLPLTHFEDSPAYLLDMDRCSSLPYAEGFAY
# Outline: as §1
# HSF1 = HSF1 (Homo sapiens, UniProt Q00613 1-529); conditions: protein: recombinant; tags: N-terminal GST; chain copies: 3; dsDNA, one strand shown
# Sequence of HSF1 (Q00613 whole entry): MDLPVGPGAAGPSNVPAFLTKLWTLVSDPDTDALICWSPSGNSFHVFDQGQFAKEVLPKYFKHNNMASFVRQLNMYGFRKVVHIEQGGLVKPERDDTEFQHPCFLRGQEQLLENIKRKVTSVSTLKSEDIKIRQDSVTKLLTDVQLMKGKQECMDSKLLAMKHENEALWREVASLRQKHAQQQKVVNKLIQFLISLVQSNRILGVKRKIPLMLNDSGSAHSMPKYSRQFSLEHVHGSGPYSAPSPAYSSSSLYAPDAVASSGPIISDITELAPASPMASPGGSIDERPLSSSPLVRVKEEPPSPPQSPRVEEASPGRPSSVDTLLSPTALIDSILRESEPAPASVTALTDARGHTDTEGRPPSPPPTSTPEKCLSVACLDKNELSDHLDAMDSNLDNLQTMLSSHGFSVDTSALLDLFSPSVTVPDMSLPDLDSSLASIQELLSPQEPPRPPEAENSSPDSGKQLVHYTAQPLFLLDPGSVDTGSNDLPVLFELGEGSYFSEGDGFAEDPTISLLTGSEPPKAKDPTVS
# Outline: as §1
# SPIC = biological target: T2, SPIC (Homo sapiens, UniProt Q8N5J4 1-248); conditions: protein: recombinant; tags: N-terminal GST; dsDNA, one strand shown
# T2 sequence: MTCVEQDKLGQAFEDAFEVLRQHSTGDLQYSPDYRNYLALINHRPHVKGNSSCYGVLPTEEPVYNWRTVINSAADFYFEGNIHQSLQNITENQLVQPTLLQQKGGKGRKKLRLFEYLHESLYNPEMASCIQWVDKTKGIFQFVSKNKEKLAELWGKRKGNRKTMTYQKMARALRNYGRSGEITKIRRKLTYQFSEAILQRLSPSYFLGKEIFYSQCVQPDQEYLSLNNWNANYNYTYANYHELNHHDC
# Outline: as §1
# ELF4 = ELF4 (Homo sapiens, UniProt Q99607 1-663); conditions: protein: recombinant; tags: N-terminal GST; dsDNA, one strand shown
# Sequence of ELF4 (Q99607 whole entry): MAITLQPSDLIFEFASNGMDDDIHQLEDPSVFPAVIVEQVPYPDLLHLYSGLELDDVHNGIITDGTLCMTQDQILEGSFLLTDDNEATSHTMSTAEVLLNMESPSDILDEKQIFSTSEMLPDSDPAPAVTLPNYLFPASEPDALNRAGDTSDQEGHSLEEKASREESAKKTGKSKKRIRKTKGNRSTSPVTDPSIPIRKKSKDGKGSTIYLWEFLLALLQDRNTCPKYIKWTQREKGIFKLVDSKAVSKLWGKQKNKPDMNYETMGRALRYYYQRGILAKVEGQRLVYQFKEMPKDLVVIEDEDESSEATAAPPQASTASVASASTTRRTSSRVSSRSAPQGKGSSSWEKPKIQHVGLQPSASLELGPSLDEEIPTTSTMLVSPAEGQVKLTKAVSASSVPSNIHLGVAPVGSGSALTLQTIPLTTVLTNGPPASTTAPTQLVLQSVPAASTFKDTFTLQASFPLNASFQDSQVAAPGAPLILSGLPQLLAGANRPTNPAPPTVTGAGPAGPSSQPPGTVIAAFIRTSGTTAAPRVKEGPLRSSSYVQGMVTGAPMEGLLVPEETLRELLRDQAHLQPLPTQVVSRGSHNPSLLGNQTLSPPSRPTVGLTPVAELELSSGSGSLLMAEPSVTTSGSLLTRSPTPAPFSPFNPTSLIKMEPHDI
# Outline: as §1
# ELK4 = biological target: T3, ELK4 (Homo sapiens, UniProt P28324-2 1-405); conditions: protein: recombinant; tags: N-terminal GST; dsDNA, one strand shown
# T3 sequence: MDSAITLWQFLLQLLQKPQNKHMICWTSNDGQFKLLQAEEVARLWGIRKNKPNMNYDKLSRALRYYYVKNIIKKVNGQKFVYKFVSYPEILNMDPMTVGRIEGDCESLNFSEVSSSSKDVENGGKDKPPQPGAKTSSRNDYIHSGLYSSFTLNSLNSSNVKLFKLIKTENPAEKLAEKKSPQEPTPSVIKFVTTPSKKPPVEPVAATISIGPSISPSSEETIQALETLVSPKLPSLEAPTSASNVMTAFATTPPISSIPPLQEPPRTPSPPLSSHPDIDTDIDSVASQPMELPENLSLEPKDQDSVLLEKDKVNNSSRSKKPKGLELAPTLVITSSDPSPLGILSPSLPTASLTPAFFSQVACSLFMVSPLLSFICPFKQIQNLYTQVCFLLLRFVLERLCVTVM
# Outline: as §1
# ETV2 = biological target: T4, ETV2 (Homo sapiens, UniProt O00321 1-342); conditions: protein: recombinant; tags: N-terminal GST; dsDNA, one strand shown
# T4 sequence: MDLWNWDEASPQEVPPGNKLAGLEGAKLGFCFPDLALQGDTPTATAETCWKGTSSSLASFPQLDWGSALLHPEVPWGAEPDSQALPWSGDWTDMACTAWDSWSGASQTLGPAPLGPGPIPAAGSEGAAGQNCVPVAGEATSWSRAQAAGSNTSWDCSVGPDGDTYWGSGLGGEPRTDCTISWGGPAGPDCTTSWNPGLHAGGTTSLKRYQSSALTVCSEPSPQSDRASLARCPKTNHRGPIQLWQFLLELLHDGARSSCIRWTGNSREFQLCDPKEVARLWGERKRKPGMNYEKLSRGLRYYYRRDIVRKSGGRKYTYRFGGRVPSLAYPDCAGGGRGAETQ
# Outline: as §1
# ELF3 = biological target: T5, ELF3 (Homo sapiens, UniProt P78545 1-371); conditions: protein: recombinant; tags: N-terminal GST; dsDNA, one strand shown
# T5 sequence: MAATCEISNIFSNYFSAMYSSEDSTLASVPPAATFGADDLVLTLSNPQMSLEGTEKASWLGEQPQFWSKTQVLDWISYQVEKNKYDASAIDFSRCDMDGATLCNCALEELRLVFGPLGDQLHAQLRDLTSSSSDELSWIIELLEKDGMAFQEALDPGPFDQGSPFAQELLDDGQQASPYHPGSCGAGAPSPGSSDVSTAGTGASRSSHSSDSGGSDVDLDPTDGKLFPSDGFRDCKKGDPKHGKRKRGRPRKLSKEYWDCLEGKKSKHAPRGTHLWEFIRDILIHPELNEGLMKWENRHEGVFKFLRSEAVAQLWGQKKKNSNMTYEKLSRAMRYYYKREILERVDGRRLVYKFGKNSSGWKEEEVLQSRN
# Outline: as §1
# CRX = CRX (Homo sapiens, UniProt O43186 1-299); conditions: protein: recombinant; tags: N-terminal GST; dsDNA, one strand shown
# Sequence of CRX (O43186 whole entry): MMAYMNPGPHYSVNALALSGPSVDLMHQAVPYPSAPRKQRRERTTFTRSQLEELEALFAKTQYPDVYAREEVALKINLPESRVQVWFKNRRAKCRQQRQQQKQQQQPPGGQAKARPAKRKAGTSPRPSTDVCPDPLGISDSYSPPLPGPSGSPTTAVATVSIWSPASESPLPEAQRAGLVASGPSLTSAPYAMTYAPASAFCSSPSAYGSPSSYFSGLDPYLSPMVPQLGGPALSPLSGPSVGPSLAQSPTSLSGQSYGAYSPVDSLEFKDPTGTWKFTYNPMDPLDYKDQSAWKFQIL
# Outline: as §1
# ETV1 = ETV1 (Homo sapiens, UniProt P50549 1-477); conditions: protein: recombinant; tags: N-terminal GST; dsDNA, one strand shown
# Sequence of ETV1 (P50549 whole entry): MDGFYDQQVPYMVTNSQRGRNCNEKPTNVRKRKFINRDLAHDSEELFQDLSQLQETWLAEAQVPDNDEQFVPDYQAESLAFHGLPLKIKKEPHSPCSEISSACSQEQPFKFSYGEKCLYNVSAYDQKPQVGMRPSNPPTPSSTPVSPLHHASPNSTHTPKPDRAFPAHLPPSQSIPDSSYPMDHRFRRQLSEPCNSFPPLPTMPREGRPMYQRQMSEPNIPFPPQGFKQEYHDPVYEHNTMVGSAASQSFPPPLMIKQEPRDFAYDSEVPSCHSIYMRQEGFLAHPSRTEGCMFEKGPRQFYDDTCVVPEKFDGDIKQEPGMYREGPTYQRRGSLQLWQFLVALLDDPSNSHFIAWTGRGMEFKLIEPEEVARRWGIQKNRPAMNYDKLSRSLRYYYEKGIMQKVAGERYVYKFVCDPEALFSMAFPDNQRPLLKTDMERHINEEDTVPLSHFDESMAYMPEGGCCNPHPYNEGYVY
# Outline: as §1
# ERF = biological target: T6, ERF (Homo sapiens, UniProt P50548 1-548); conditions: protein: recombinant; tags: N-terminal GST; dsDNA, one strand shown
# T6 sequence: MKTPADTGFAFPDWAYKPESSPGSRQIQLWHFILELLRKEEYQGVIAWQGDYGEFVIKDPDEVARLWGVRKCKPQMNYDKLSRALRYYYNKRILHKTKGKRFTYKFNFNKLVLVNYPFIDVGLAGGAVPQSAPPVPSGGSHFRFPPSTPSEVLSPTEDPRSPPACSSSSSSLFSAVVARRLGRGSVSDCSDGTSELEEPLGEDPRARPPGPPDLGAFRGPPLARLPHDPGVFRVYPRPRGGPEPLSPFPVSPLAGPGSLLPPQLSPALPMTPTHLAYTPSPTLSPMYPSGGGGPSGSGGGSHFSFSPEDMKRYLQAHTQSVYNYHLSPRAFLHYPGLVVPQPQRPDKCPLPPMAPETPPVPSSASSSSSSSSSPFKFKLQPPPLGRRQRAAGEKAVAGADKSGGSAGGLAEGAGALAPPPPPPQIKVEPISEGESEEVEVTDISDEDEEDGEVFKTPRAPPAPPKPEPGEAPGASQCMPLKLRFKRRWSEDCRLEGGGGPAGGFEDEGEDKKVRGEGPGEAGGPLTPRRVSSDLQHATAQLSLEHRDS
# Outline: as §1
# ETV3L = biological target: T7, ETV3L (Homo sapiens, UniProt Q6ZN32 1-361); conditions: protein: recombinant; tags: N-terminal GST; dsDNA, one strand shown
# T7 sequence: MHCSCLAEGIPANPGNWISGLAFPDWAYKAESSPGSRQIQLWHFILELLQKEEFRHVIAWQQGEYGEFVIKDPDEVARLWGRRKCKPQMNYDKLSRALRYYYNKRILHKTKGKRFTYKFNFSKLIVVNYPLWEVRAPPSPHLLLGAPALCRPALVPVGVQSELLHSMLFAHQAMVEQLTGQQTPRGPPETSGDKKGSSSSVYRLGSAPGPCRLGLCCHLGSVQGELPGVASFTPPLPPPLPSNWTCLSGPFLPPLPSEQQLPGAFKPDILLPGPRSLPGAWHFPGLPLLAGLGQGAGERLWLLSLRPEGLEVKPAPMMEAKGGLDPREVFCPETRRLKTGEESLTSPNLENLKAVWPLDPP
# Outline: as §1
# ETS2 = biological target: T8, ETS2 (Homo sapiens, UniProt P15036 1-469); conditions: protein: recombinant; tags: N-terminal GST; dsDNA, one strand shown
# T8 sequence: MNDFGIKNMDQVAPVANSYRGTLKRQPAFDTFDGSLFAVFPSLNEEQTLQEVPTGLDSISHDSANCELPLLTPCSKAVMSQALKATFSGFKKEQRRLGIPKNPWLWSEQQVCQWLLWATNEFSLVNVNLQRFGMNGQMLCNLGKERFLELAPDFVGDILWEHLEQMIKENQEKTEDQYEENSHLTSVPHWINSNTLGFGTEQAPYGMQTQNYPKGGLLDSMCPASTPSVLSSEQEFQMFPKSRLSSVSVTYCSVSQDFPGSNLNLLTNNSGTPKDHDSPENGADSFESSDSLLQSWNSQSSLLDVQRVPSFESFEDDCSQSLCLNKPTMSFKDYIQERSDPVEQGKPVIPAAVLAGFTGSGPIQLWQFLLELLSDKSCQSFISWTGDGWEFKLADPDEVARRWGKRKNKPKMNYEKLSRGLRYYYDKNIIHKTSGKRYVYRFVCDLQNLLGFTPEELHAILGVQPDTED
# Outline: as §1
# SPDEF = biological target: T9, SPDEF (Homo sapiens, UniProt O95238 1-335); conditions: protein: recombinant; tags: N-terminal GST; dsDNA, one strand shown
# T9 sequence: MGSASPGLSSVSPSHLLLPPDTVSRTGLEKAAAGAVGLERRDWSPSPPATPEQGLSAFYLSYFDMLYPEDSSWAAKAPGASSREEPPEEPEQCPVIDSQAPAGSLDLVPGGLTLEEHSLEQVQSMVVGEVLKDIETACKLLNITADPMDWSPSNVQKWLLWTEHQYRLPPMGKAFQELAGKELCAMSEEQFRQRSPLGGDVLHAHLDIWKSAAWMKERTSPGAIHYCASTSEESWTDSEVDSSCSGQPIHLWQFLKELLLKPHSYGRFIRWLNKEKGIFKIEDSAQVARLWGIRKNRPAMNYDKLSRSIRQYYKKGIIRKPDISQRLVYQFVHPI
# Outline: as §1
# ETV7 = biological target: T10, ETV7 (Homo sapiens, UniProt Q9Y603 1-341); conditions: protein: recombinant; tags: N-terminal GST; dsDNA, one strand shown
# T10 sequence: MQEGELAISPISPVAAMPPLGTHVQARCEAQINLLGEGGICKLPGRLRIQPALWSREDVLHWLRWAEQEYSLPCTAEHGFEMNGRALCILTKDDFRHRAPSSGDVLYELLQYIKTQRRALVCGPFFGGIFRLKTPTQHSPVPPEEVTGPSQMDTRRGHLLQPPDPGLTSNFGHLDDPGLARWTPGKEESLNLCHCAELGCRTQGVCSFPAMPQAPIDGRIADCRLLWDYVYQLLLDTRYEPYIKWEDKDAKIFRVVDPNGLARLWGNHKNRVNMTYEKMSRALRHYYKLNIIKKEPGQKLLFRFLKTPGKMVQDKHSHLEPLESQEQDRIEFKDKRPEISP
# Outline: as §1
# ELF5 = biological target: T11, ELF5 (Homo sapiens, UniProt Q9UKW6-2 1-255); conditions: protein: recombinant; tags: N-terminal GST; dsDNA, one strand shown
# T11 sequence: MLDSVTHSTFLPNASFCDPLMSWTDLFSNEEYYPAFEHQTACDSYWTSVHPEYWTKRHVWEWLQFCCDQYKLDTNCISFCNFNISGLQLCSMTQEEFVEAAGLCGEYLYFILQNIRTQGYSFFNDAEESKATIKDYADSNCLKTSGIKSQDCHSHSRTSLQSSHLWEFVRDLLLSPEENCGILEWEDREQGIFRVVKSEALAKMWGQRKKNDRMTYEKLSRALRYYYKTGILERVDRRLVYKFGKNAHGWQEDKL
# Outline: as §1
# ETV3 = biological target: T12, ETV3 (Homo sapiens, UniProt P41162-2 1-143); conditions: protein: recombinant; tags: N-terminal GST; dsDNA, one strand shown
# T12 sequence: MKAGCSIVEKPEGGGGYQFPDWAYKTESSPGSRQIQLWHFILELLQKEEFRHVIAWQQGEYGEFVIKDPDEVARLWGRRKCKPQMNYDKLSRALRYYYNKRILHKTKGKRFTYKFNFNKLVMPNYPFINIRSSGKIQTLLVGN
# Outline: as §1
# ETV6 = ETV6 (Homo sapiens, UniProt P41212 1-452); conditions: protein: recombinant; tags: N-terminal GST; dsDNA, one strand shown
# Sequence of ETV6 (P41212 whole entry): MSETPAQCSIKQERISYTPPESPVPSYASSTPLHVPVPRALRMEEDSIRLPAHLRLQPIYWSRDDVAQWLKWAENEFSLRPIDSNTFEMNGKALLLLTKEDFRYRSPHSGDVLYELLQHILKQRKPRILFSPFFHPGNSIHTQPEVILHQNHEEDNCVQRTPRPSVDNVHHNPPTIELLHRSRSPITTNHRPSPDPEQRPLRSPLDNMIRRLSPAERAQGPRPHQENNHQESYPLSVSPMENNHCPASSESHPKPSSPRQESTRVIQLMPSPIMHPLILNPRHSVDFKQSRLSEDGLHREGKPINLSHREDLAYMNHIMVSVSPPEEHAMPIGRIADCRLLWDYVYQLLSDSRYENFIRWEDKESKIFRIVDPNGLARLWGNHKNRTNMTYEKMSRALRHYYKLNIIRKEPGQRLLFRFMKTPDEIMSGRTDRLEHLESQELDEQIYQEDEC
# Outline: as §1
sequence,measurement,setting,value
ACAACT,binding signal,FEV,"1.35 fold enrichment (6-mer frequency, TF over GST control)"
same,binding signal,ETV5,"1.32 fold enrichment (6-mer frequency, TF over GST control)"
same,binding signal,HSF1,"1.11 fold enrichment (6-mer frequency, TF over GST control)"
same,binding signal,SPIC,"1.39 fold enrichment (6-mer frequency, TF over GST control)"
same,binding signal,ELF4,"1.36 fold enrichment (6-mer frequency, TF over GST control)"
same,binding signal,ELK4,"1.34 fold enrichment (6-mer frequency, TF over GST control)"
same,binding signal,ETV2,"1.29 fold enrichment (6-mer frequency, TF over GST control)"
same,binding signal,ELF3,"1.42 fold enrichment (6-mer frequency, TF over GST control)"
same,binding signal,CRX,"1.02 fold enrichment (6-mer frequency, TF over GST control)"
same,binding signal,ETV1,"1.27 fold enrichment (6-mer frequency, TF over GST control)"
same,binding signal,ERF,"1.4 fold enrichment (6-mer frequency, TF over GST control)"
same,binding signal,ETV3L,"1.36 fold enrichment (6-mer frequency, TF over GST control)"
same,binding signal,ETS2,"1.39 fold enrichment (6-mer frequency, TF over GST control)"
same,binding signal,SPDEF,"1.43 fold enrichment (6-mer frequency, TF over GST control)"
same,binding signal,ETV7,"1.14 fold enrichment (6-mer frequency, TF over GST control)"
same,binding signal,ELF5,"1.36 fold enrichment (6-mer frequency, TF over GST control)"
same,binding signal,ETV3,"1.35 fold enrichment (6-mer frequency, TF over GST control)"
same,binding signal,ETV6,"1.34 fold enrichment (6-mer frequency, TF over GST control)"
